# Test results: PubChem BioAssay (NCI)
# The panel holds about 83,000 compounds, 20% with a hit somewhere; the sample as a whole holds those more often.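 Negative percent growth values reflect cell death: -40 means 40% of the cells present at the start died, and -100 means all died.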 Unmarked numbers belong to inactive results. Calls of active or inactive are those of the source. Rule for the calls: active = growth percent below 10; inactive = the rest.
# Columns and labels:
# Experiment in all cases: NCI-60 one-dose screen, 48 h (100 = growth as untreated, 0 = no growth, -100 = all killed)
# SK-MEL-2 melanoma = settings: 10 µM unless noted
# EKVX NSCLC = settings: 10 µM unless noted
# SN12C renal = settings: 10 µM unless noted
# UO-31 renal = settings: 10 µM unless noted
# TK-10 renal = settings: 10 µM unless noted
# ACHN renal = settings: 10 µM unless noted
# CAKI-1 renal = settings: 10 µM
# A498 renal = settings: 10 µM unless noted
# CCRF-CEM leukemia = settings: 10 µM unless noted
# MOLT-4 leukemia = settings: 10 µM unless noted
# SR leukemia = settings: 10 µM unless noted
# RPMI-8226 leukemia = settings: 10 µM unless noted
# OVCAR-8 ovarian = settings: 10 µM unless noted
# OVCAR-5 ovarian = settings: 10 µM unless noted
# OVCAR-4 ovarian = settings: 10 µM unless noted
# SK-OV-3 ovarian = settings: 10 µM unless noted
# IGROV1 ovarian = settings: 10 µM unless noted
# HS 578T breast = settings: 10 µM unless noted
# NCI/ADR-RES ovarian = settings: 10 µM unless noted
# OVCAR-3 ovarian = settings: 10 µM unless noted
SMILES,growth (SK-MEL-2 melanoma) [%],growth (EKVX NSCLC) [%],growth (SN12C renal) [%],growth (UO-31 renal),growth (TK-10 renal) [%],growth (ACHN renal),growth (CAKI-1 renal),growth (A498 renal),growth (CCRF-CEM leukemia),growth (MOLT-4 leukemia),growth (SR leukemia),growth (RPMI-8226 leukemia),growth (OVCAR-8 ovarian),growth (OVCAR-5 ovarian) [%],growth (OVCAR-4 ovarian) [%],growth (SK-OV-3 ovarian),growth (IGROV1 ovarian),growth (HS 578T breast) [%],growth (NCI/ADR-RES ovarian),growth (OVCAR-3 ovarian) [%]
CCn1c2ccc(/C=N/OCCCN(C)C)cc2c2cc(/C=N/OCCCN(C)C)ccc21,125,48.6,63.6,-90.4% (active),132,-15.5% (active),-16.5% (active),54.1%,9.36% (active),0.746% (active),-40.8% (active),-15.9% (active),-5.7% (active),31.1,52.7,109%,-52.8% (active),73.8,9.38% (active),
COc1ccc(/C=N\NC(=O)c2ccc3nc(-c4ccc(Br)cc4)[nH]c3c2)cc1,96.9,39.6,17.1,75.9%,51.6,35.1%,35%,82%,53.2%,61.9%,11.8%,42.1%,13.6%,79.2,12.5,62.8%,20%,14.8,75.2%,
CNC(=O)c1cc(Oc2ccc3nc(NC(=O)c4ccc(CN5CCN(C)CC5)c(C(F)(F)F)c4)sc3c2)ccn1,98.7,59.3,76.4,58.5%,104,76.9%,53.3%,80.3%,49.9%,39.2%,-4.18% (active),19.6%,73.8%,80.7,52.4,87.1%,80.1%,52.9,78%,
CCn1c2ccc(/C=N/NS(=O)(=O)CCN(C)C)cc2c2cc(/C=N/NS(=O)(=O)CCN(C)C)ccc21,105,110,99.3,88%,88.1,97%,82.1%,69.8%,103%,103%,83.8%,99.8%,104%,100,99.8,104%,77.7%,91.1,98.1%,
CCCCSc1nnc(-c2ccc(-c3ccc(Cl)cc3)nc2C)o1,106,95.4,98.2,93.4%,109,104%,95.4%,71%,99.7%,96.3%,95.5%,103%,109%,101,102,111%,99.1%,105,99.8%,
Cc1ccc(NC(=O)c2cccc(CN3CCN(C)CC3)c2)cc1Oc1ccc(-c2[nH]nc3ncnc(N)c23)cc1,73.8,97.5,80,93.3%,93.5,92.6%,59.3%,89.2%,47%,0.353% (active),6.56% (active),48.7%,83.1%,80.8,81.9,78.8%,63.3%,64.2,101%,
Oc1ccc(CSc2nnc(-c3ccncc3)n2-c2ccccc2)c2cccnc12,29.7,48.2,11,9.11% (active),34.1,14.4%,15.7%,44%,13.1%,20.1%,35.6%,13.6%,18.3%,45.7,17,9.36% (active),8.84% (active),15.4,9.52% (active),
O=C1NC(=O)/C(=C/c2ccc(OCc3cc4ccccc4nc3Cl)cc2)S1,112,99.3,95.9,80.6%,110,92.8%,97.1%,100%,88.9%,101%,91%,78.7%,99%,114,93.5,,108%,111,100%,104
COc1ccc(C(=O)c2c(N)c(C#N)cn2-c2cccc(OC)c2)cc1,28.8,38.7,32.4,33.8%,69.2,38.5%,30.5%,-1.17% (active),18.1%,29.3%,27%,22.1%,34.2%,56.9,63.1,,,11,9.32% (active),
O=C(NNc1nc2cc(F)c(F)cc2n2cccc12)c1ncccn1,34.5,17.3,23.9,17.7%,48.6,12.7%,18.2%,17.7%,12.7%,16.6%,18.7%,20.8%,21.9%,49.6,13.4,,20.5%,49.1,10.1%,20.8
O=C1c2c(c3c4cccnc4[nH]c3c3ccc4ccccc4c23)C(=O)N1CCN1CCOCC1,98.4,86.7,68.4,54.5%,112,41.3%,46.2%,69%,23.9%,7.9% (active),21.8%,42.5%,47.2%,98.3,84.4,86.9%,,82.1,47%,
C/C(=C(/C)C1CC1CCN(C(=O)c1ccc([N+](=O)[O-])cc1)S(=O)(=O)c1ccc(C)cc1)C1CCCCC1 (stereo not given),102,82.4,91.8,92.2%,108,99%,84.9%,105%,93.6%,80.3%,94.8%,85.7%,97.6%,101,90.8,,111%,102,94.3%,96.2
